{"source": "PubChem BioAssay AID720704", "about": "(The Scripps Research Institute Molecular Screening Center, 2013)", "note": "Where “and” joins values, the source holds several entries; their conditions need not be identical. Equal values may be shown once. The campaign covered roughly 370,000 compounds. About 660 (0.18%) were called active. This is one part of a sample in which actives are shown more often than they occur. Unmarked numbers belong to inactive results. Cut-off read from the data, not from the text of the source: active = inhibition above about 11%; inactive = the rest."}
{"molecular_target": "1-phosphatidylinositol 4,5-bisphosphate phosphodiesterase beta-3 (Homo sapiens) (UniProt Q01970)", "sequence (Q01970 whole entry, looked up)": "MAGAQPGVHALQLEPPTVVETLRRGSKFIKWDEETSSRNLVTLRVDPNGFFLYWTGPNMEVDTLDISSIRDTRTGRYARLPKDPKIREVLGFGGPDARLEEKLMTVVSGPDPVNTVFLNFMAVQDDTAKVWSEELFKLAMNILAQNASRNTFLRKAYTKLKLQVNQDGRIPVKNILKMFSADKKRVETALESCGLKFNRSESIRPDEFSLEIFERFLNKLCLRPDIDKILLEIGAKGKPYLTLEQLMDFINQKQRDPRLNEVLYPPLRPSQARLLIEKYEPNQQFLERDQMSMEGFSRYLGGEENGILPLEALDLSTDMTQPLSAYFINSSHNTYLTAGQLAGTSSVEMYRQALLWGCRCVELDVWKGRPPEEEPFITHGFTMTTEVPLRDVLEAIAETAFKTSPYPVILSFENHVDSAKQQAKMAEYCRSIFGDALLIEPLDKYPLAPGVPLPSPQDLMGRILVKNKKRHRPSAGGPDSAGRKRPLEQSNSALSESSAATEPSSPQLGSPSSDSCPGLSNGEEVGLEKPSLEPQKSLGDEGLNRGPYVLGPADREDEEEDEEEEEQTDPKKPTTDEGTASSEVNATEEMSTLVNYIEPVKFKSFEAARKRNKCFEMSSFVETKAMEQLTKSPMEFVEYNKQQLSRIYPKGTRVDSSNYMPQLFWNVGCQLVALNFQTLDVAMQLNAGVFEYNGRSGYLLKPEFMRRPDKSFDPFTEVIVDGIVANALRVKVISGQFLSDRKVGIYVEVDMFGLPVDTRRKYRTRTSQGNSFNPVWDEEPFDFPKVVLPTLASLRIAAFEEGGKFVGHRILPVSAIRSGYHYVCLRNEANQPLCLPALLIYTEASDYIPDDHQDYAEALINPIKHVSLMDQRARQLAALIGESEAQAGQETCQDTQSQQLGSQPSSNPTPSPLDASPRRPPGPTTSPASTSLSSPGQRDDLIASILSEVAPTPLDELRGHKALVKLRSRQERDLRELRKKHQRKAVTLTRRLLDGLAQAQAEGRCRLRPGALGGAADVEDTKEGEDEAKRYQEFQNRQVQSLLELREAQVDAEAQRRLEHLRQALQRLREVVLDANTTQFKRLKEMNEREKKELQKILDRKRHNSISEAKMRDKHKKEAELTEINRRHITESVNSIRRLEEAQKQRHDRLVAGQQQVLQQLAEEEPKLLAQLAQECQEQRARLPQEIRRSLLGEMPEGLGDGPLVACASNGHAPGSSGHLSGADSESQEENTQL", "assay": "human PLC-beta3 inhibitors, primary screen, biochemical, fluorescence (AID 720704);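 note: 0% = median of compound wells on plate and 100% = full blocker control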", "conditions": "Purified PLC-beta3, fluorogenic substrate, at 12.2 µM, active compounds read high"}
{"smiles": "CCCCc1nc2ccccc2c(NC(=O)CN2CCN(C)CC2)c1CCC", "inhibition": "32% (active)"}
{"smiles": "O=S(=O)(O)c1cc2onnc2c2ccccc12", "inhibition": "-11.7%"}
{"smiles": "Cc1nc2nc(COc3ccccc3)[nH]n2c(=O)c1C", "inhibition": "2.74%"}
{"smiles": "CC(=O)c1c(C)[nH]c(C(=O)N2CCN(S(=O)(=O)c3ccc(F)c(F)c3)CC2)c1C", "inhibition": "-2.62%"}
{"smiles": "Nc1cc(N2CCCCCC2)c2nonc2c1[N+](=O)[O-]", "inhibition": "-10.7%"}
{"smiles": "O=C1C(=O)N(c2ccccc2)C(c2ccccc2)C1c1ccccc1", "note": "(configuration not stated)", "inhibition": "-283%"}
{"smiles": "NC(=O)C1CC=CCC1C(=O)OCC(Cl)=C(Cl)Cl", "note": "(configuration not stated)", "inhibition": "-21%"}
{"smiles": "Cc1cc(NC(=O)CSCc2ccccc2C)no1", "inhibition": "-0.65%"}
{"smiles": "CC(=O)n1cc([C@H]2C=C(C(=O)N3CCOCC3)O[C@@H](OCc3ccc(CO)cc3)C2)c2ccccc21", "inhibition": "-5.02%"}
{"smiles": "COc1ccc(OC)c(NC(=O)CSc2nc3cccnc3n2C)c1", "inhibition": "6.47%"}
{"smiles": "CC(=O)C1=C(O)C(=O)N(c2ccc(Br)cc2)C1c1ccc([N+](=O)[O-])cc1", "note": "(configuration not stated)", "inhibition": "-6.85%"}
{"smiles": "O=C(c1ccc(OC2CCN(C/C=C/c3ccc(F)cc3)CC2)cc1)N1CCCCC1", "inhibition": "-10.6%"}
{"smiles": "O=C(NC1CCCC1)C1CC(=O)N(c2ccc(F)cc2)C1", "note": "(configuration not stated)", "inhibition": "1.14%"}
{"smiles": "COc1ccc(C(N)c2csc(NC(=O)Nc3cccc(C(F)(F)F)c3)n2)cc1", "note": "(configuration not stated)", "inhibition": "11.1% (active)"}
{"smiles": "Cc1cc(C)c(NC(=O)CSc2nc3ccncc3[nH]2)c(C)c1", "inhibition": "-1.6%"}
{"smiles": "O=C(NCc1ccccc1)c1onc(CSc2nc3ccccc3[nH]2)c1C(=O)NCc1ccccc1", "inhibition": "8.62%"}
{"smiles": "O=C(C[C@H]1C(=O)N(c2ccc(F)c(F)c2)C[C@@H]1Cc1ccccc1)Nc1ccccc1", "inhibition": "12.1% (active)"}
{"smiles": "NC(c1csc(NC(=O)Nc2ccccc2Oc2ccccc2)n1)c1ccccc1Cl", "note": "(configuration not stated)", "inhibition": "-2.19%"}
{"smiles": "C=CC[C@@H](CC(=O)N[C@@H](CO)Cc1ccccc1)C(=O)NCCOC(=O)[C@@H](CC=C)CC(=O)OC(C)(C)C", "inhibition": "2.47%"}
{"smiles": "O=C(CN1CCN(C(=O)C2CCCO2)CC1)Nc1c(Cl)cccc1Cl", "note": "(configuration not stated)", "inhibition": "-2.62%"}
{"smiles": "Oc1c(CN2CCCC2)cc(COCc2ccccc2)c2cccnc12", "inhibition": "16.5% (active)"}
{"smiles": "COc1ccc([N+](=O)[O-])cc1N(CC(O)CN(CC(C)C)CC(C)C)S(=O)(=O)c1ccc(C)cc1", "note": "(configuration not stated)", "inhibition": "-4.79%"}
{"smiles": "Cc1ccc(/C=N/NC(=O)CSc2nc3ccccc3o2)cc1", "inhibition": "11.3% (active)"}
{"smiles": "Cn1c(SCC(=O)Nc2cccc(O)c2)nnc1-c1ccc(S(=O)(=O)N2CCOCC2)cc1", "inhibition": "1.37%"}
{"smiles": "O=C(Nc1c(C(=O)N2CCCCC2)cnn1-c1ccccc1)c1ccco1", "inhibition": "2.51%"}
{"smiles": "Cc1cc(NS(=O)(=O)c2ccc(NC(=O)CSc3nnc(SCc4ccc(F)cc4)s3)cc2)nc(C)n1", "inhibition": "-3.29%"}
{"smiles": "Cc1cc(NC(=O)COc2ccccc2C#N)no1", "inhibition": "-4.84%"}
{"smiles": "CC(=O)C1=C(O)C(=O)N(c2cccnc2)C1c1ccc([N+](=O)[O-])cc1", "note": "(configuration not stated)", "inhibition": "4.27%"}
{"smiles": "CC(C)C(=O)N1CCN(CCN=CC2=C(O)CC(c3ccco3)CC2=O)CC1", "note": "(configuration not stated)", "inhibition": "-7.32% and -15%"}
{"smiles": "Cc1c(C(=O)N2CC(C)OC(C)C2)sc2nc(-c3ccccc3)cn12", "note": "(configuration not stated)", "inhibition": "-2.9%"}
{"smiles": "Cc1cccc(C)c1NC(=O)C1CCCN1C(=O)OC(C)(C)C", "note": "(configuration not stated)", "inhibition": "0.37%"}
{"smiles": "CC1(C(=O)NCc2ccco2)Cc2c(-c3ccc4c(c3)OCO4)ccnc2O1", "note": "(configuration not stated)", "inhibition": "-9.86%"}
{"smiles": "CC(=O)NC(Cc1ccc(F)c(F)c1)C(=O)NC1CCN(C(=O)c2ccc(C)cc2)CC1", "note": "(configuration not stated)", "inhibition": "-5.45%"}
{"smiles": "Cc1ccccc1N1CCN(C2CCCN(C(=O)c3cn4c(C)cccc4n3)C2)CC1", "note": "(configuration not stated)", "inhibition": "-10.2%"}
{"smiles": "CCc1c(Nc2ccccc2C)nc(N)[nH]c1=O", "inhibition": "14.8% (active)"}
{"smiles": "COc1ccccc1/C=N\\Nc1cc(C)nc(-n2nc(C)cc2C)n1", "inhibition": "11.2% (active)"}
{"smiles": "COc1ccc(Br)cc1CN(C)C(=O)C1CC(=O)N(C2CCCC2)C1", "note": "(configuration not stated)", "inhibition": "-3.09%"}
{"smiles": "CCN1CCN(c2c(Cl)cccc2NC(=O)c2ccc(Br)o2)CC1", "inhibition": "1.67%"}
{"smiles": "CCC(C)(C(=O)NC1CCCCC1)N(C)C(=O)c1ccc2c(c1)OCO2", "note": "(configuration not stated)", "inhibition": "3.07%"}
{"smiles": "CCOc1ccccc1C1CC(c2cccc(NS(C)(=O)=O)c2)=NN1C(=O)c1ccccc1", "note": "(configuration not stated)", "inhibition": "13.2% (active)"}
{"smiles": "O=C(CSc1ncn[nH]1)Nc1nc2c(F)c(F)c(F)cc2s1", "inhibition": "-3.83%"}
{"smiles": "Cc1cccc(OCc2nnc(SCc3nc4cc(C(F)(F)F)ccc4c(=O)[nH]3)o2)c1", "inhibition": "-14.6%"}
{"smiles": "O=C(c1cc2sccc2n1Cc1ccc(F)cc1)N1CCc2ccccc21", "inhibition": "-17.1%"}
{"smiles": "O=C(Nc1cccc2ccccc12)c1[nH]c(-c2ccccc2)c2c1C(=O)N(C1CC1)C2=O", "inhibition": "-1.92%"}
{"smiles": "COc1ccc(NC(=O)C[C@H]2C(=O)N(CCc3ccccc3)C[C@@H]2C)cc1", "inhibition": "4.39%"}
{"smiles": "O=C(c1ccccc1Cl)N(Cc1ccccc1F)N1C(=O)CCCC1=O", "inhibition": "-3.35%"}
{"smiles": "CC(=O)O[C@]1(C(C)=O)CC[C@H]2[C@@H]3C=C(C)C4=CC(=O)CC[C@]4(C)[C@H]3CC[C@@]21C", "inhibition": "-0.43%"}
{"smiles": "Cc1cc(C(=O)N2CCC(C(=O)O)CC2)c(C(F)(F)F)o1", "inhibition": "-3.87%"}
{"smiles": "CC1C(=O)Nc2ccccc2N1C(=O)c1c(F)cccc1F", "note": "(configuration not stated)", "inhibition": "-2.5%"}
{"smiles": "CO[C@@H]1CN(C)C(=O)c2cc(NC(=O)Nc3cc(F)ccc3F)ccc2OC[C@H](C)N(C(=O)c2ccccn2)C[C@@H]1C", "inhibition": "-2.49%"}
{"smiles": "CC(=O)O[C@@]1(C(C)=O)CCC2[C@H]3C=C(C)C4=CC(=O)CC[C@@]4(C)C3CC[C@]21C", "note": "(some centres not stated)", "inhibition": "-4.21%"}
{"smiles": "CCC[C@H]1CCCC/C=C\\CCCC(=O)OCCN1C(=O)OC(C)(C)C", "inhibition": "13.5% (active)"}
{"smiles": "CC(C)(C)OC(=O)Nc1ccc([C@@H](NC(=O)OC(C)(C)C)C(=O)OC(C)(C)C)cc1", "inhibition": "6.19%"}
{"smiles": "C=C(Cl)COC(=O)C1C2C=CC(C2)C1C(=O)O", "note": "(configuration not stated)", "inhibition": "-0.54%"}
{"smiles": "Cc1cc(C(=O)OC(C)C(=O)Nc2cccc(S(=O)(=O)N3CCOCC3)c2)c(C)o1", "note": "(configuration not stated)", "inhibition": "2.02%"}
{"smiles": "CCOc1c(Br)cc(/C=C2\\C(=O)N(CCC#N)N=C2C)cc1OC", "inhibition": "13.5% (active)"}
{"smiles": "CCOC(=O)/C=C/CN(C(=O)OC(C)(C)C)S(=O)(=O)N1CC=CC1", "inhibition": "5.79%"}
{"smiles": "CN(C(=O)c1cccc(NC(=O)Cc2cccc([N+](=O)[O-])c2)c1)C1CCCCC1", "inhibition": "11.2% (active)"}
{"smiles": "O=C(C1CCCO1)N1CCN(C(=S)NC2CC2)CC1", "note": "(configuration not stated)", "inhibition": "-1.16%"}
{"smiles": "Cc1ccc(C(=O)OCC(=O)Nc2ccc(Cl)cn2)cc1S(=O)(=O)N1CCOCC1", "inhibition": "-6.74%"}
{"smiles": "C=CC[C@@H](CC(=O)N[C@@H](CO)Cc1ccccc1)C(=O)N[C@H](COC(=O)[C@H](CC=C)CC(=O)OC(C)(C)C)Cc1ccccc1", "inhibition": "2.78%"}
{"smiles": "CC1CCN(S(=O)(=O)c2ccc(S(=O)(=O)NCc3ccco3)cc2)CC1", "inhibition": "10.8% (active)"}
{"smiles": "CC(C)CCN(C(=O)c1csnn1)C(C(=O)NC1CCCC1)c1ccccc1", "note": "(configuration not stated)", "inhibition": "-3.64%"}
{"smiles": "Cc1nnc(SCc2ccc(C(=O)c3ccc(Cl)cc3)o2)n1-c1ccccc1", "inhibition": "0.27%"}
{"smiles": "CN1CCN(C(=O)Cn2c(C(F)(F)F)nc3ccccc32)CC1", "inhibition": "5.24%"}
{"smiles": "Cc1cc(C)c(OCC(=O)N(Cc2cccs2)C2CCS(=O)(=O)C2)c(C)c1", "note": "(configuration not stated)", "inhibition": "-6.39%"}
{"smiles": "CCCC/S(C)=N/S(=O)(=O)c1ccc(C)cc1", "note": "(configuration not stated)", "inhibition": "3.14%"}
{"smiles": "Cc1ccc(C)c(N(CC(=O)NCc2ccco2)C(=O)CCC(=O)Nc2ccccn2)c1", "inhibition": "-1.21%"}
{"smiles": "O=S(=O)(NCCSc1ccccn1)c1ccc(Cl)cc1", "inhibition": "4.09%"}
{"smiles": "CSCCC(NC(=O)COc1ccccc1)C(=O)N1CCN(c2cccc(C(F)(F)F)c2)CC1", "note": "(configuration not stated)", "inhibition": "-10.1%"}
{"smiles": "CC(N=Cc1nc(-c2ccccc2)oc1O)c1ccccc1", "note": "(configuration not stated)", "inhibition": "15.1% (active)"}
{"smiles": "O=CN1CCN(C(=O)c2ccc3c(c2)OCO3)CC1", "inhibition": "-2.96%"}
{"smiles": "CCOc1ccccc1NC(=O)c1cccnc1", "inhibition": "12.6% (active)"}
{"smiles": "COC(=O)CN1C(=O)C(O)=C(C(C)=O)C1c1ccc([N+](=O)[O-])cc1", "note": "(configuration not stated)", "inhibition": "13.8% (active)"}
{"smiles": "COc1ccc(C(=O)NC2(C(F)(F)F)NC(=O)N(CCCc3ccccc3)C2=O)c(OC)c1OC", "note": "(configuration not stated)", "inhibition": "0.7%"}
{"smiles": "O=C(NC1CCCCN(Cc2ccc(Cl)cc2)C1=O)c1ccc(Br)cc1", "note": "(configuration not stated)", "inhibition": "-4.01%"}
{"smiles": "CCC1C(C#N)=C(SC)NC2=C1C(=O)CC(C)(C)C2", "note": "(configuration not stated)", "inhibition": "-65.6%"}
{"smiles": "COc1ccc(NC(=O)CCC(=O)N2CCN(S(=O)(=O)c3ccc(C)cc3)CC2)c(OC)c1", "inhibition": "-5.05%"}
{"smiles": "O=C(NCCCN1CCCC1=O)c1cccc(S(=O)(=O)NCc2ccccc2)c1", "inhibition": "-4.88%"}
{"smiles": "C/C(CC(O)(/C=N/O)c1ccccc1)=N\\O", "note": "(configuration not stated)", "inhibition": "3.84%"}
{"smiles": "CCn1cc(C(=O)NCCC(=O)NCCO)c(=O)c2cc3c(cc21)OCO3", "inhibition": "-11.8%"}
{"smiles": "CCOC(=O)[C@H]1CCC[C@@H](NS(=O)(=O)c2ccc(NC(C)=O)cc2)C1", "inhibition": "-1.08%"}
{"smiles": "CCOC(=O)c1cc2ccccc2n1CC(=O)c1ccccc1", "inhibition": "-2.72%"}
{"smiles": "Cc1cc2c(cc1C)NC(c1ccccn1)C1=C(CC(C)(C)CC1=O)N2", "note": "(configuration not stated)", "inhibition": "-15%"}
{"smiles": "O=S(=O)(c1ccc(F)cc1)N1CCN=C1SCc1cccc(F)c1", "inhibition": "-7.5%"}
{"smiles": "CCOc1ccc(S(=O)(=O)Nc2ccncc2)c(C)c1C", "inhibition": "1.51%"}
{"smiles": "O=C(COc1ccc(Cl)cc1)N1CCN(c2cccc(C(F)(F)F)c2)CC1", "inhibition": "13.8% (active)"}
{"smiles": "CCCOc1cccc(C(=O)Nc2ccccc2C(=O)N2CCN(C)CC2)c1", "inhibition": "-3.82%"}
{"smiles": "Cc1ccc(S(=O)(=O)N2CCC(C(=O)OCC(=O)N(C)c3ccccc3)CC2)cc1C", "inhibition": "-0.47%"}
{"smiles": "Cc1ccc(C2CC(c3cccc(NS(C)(=O)=O)c3)=NN2S(C)(=O)=O)cc1", "note": "(configuration not stated)", "inhibition": "0.24%"}
{"smiles": "CC(C)Cn1c(SCC(=O)Nc2ccc(Cl)cc2F)nc(O)cc1=O", "inhibition": "-1.44%"}
{"smiles": "O=C(Nc1ccccc1C(F)(F)F)N1CCCC1c1cccnc1", "note": "(configuration not stated)", "inhibition": "-8.96%"}
